According to PubChem BioAssay (EPA / NIEHS):
The source made the active and inactive calls. How the source made its calls: active means hit-call score of the fitted dose curve at least 0.9, where 1 is the maximum; inactive means score below 0.9.

These compounds were tested on Cytochrome P450 (CYP1A1), CYP1A1 (gene 1543) (assay: LTEA_HepaRG_CYP1A1: Life Technologies and Expression Analysis (LTEA) Assay for Cytochrome P450 (CYP1A1) using HepaRG (AID 2283454)). Conditions: mRNA level, 48 h; actives raise or lower the signal.
In short: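 Using HepaRG cultures with 0.5% DMSO as vehicle, eight-concentration exposures (max 100 uM) lasted 48 h. Transcript levels were measured by TaqMan qRT-PCR and normalized to ACTB, GAPDH and POLR2A.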

| Structure (SMILES) | AC50 | outcome |
| --- | --- | --- |
| CCCCCCc1ccc(O)cc1O | 77.7 µM (active) | – |
| Nc1nc2ncc(CNc3ccc(C(=O)N[C@@H](CCC(=O)O)C(=O)O)cc3)nc2c(=O)[nH]1 | 78.5 µM (active) | – |
| CC(C)CC(C)(O)C#CC(C)(O)CC(C)C (stereo unspecified) | 50 µM (active) | – |
| CCOC(=O)COc1ccc2c(c1)CC(NCC(O)c1cccc(Cl)c1)CC2 (stereo unspecified) | – | inactive |
| CC1=CC(=O)CC(C)(C)C1 | – | inactive |
| CC[C@H]1OC(=O)[C@H](C)[C@@H](O[C@H]2C[C@@](C)(OC)[C@@H](O)[C@H](C)O2)[C@H](C)[C@@H](O[C@@H]2O[C@H](C)C[C@H](N(C)C)[C@H]2O)[C@](C)(O)C[C@@H](C)C(=O)[C@H](C)[C@@H](O)[C@]1(C)O | 53.9 µM (active) | – |
| CCOC(=O)c1ccc(C2CCC(NC[C@H](O)COc3ccc(O)c(NS(C)(=O)=O)c3)CC2)cc1 (stereo partly specified) | 73.3 µM (active) | – |
| Cc1ccc(C)c(O)c1 | 51.2 µM (active) | – |
| COc1ccc2sc(C(=O)Nc3nnn[nH]3)c(OC(C)C)c2c1 | 35.3 µM (active) | – |
| CCOCCO | – | inactive |
| CC(=O)OC[C@H]1O[C@@](COC(C)=O)(O[C@H]2O[C@H](COC(C)=O)[C@@H](OC(C)=O)[C@H](OC(C)=O)[C@H]2OC(C)=O)[C@@H](OC(C)=O)[C@@H]1OC(C)=O | 47.5 µM (active) | – |

Each compound was assayed on CFLAR gene, CFLAR (gene 8837) (assay: LTEA_HepaRG_CFLAR: Life Technologies and Expression Analysis (LTEA) Assay for CFLAR gene using HepaRG (AID 2283455)). Conditions: mRNA level, 48 h; actives raise or lower the signal.
In short: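 HepaRG cells were plated for 48 h, switched to serum-free induction medium, then exposed in duplicate for 48 h to 8 concentrations (top 100 uM, half-log steps, 0.5% DMSO). CFLAR mRNA was measured by qRT-PCR, normalized to ACTB, GAPDH and POLR2A.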

| Structure (SMILES) | outcome | AC50 |
| --- | --- | --- |
| CC(=O)c1ccc2c(c1)[C@H](NC(=O)c1ccc(F)cc1)[C@@H](O)C(C)(C)O2 | inactive | – |
| CC1(C)C(=O)N(Br)C(=O)N1Br | inactive | – |
| CC(C)CCO | inactive | – |
| CCc1cc(SCc2sc(-c3ccc(C(F)(F)F)cc3)nc2CN2CCN(c3ccc(OC)cc3)CC2)ccc1OCC(=O)O | – | 92.2 µM (active) |
| O=C(O)CC(O)C(=O)O (stereo unspecified) | inactive | – |
| O=C(O)c1cc(N=Nc2ccc(S(=O)(=O)Nc3ccccn3)cc2)ccc1O | inactive | – |
| C[C@](N)(Cc1ccc(O)c(O)c1)C(=O)O | inactive | – |
| On1ccccc1=S | inactive | – |
| CCCCCCc1ccc(O)cc1O | inactive | – |
| CC(C)CC(C)(O)C#CC(C)(O)CC(C)C (stereo unspecified) | inactive | – |
| CCOC(=O)COc1ccc2c(c1)CC(NCC(O)c1cccc(Cl)c1)CC2 (stereo unspecified) | inactive | – |
| CC[C@H]1OC(=O)[C@H](C)[C@@H](O[C@H]2C[C@@](C)(OC)[C@@H](O)[C@H](C)O2)[C@H](C)[C@@H](O[C@@H]2O[C@H](C)C[C@H](N(C)C)[C@H]2O)[C@](C)(O)C[C@@H](C)C(=O)[C@H](C)[C@@H](O)[C@]1(C)O | inactive | – |
| CCOC(=O)c1ccc(C2CCC(NC[C@H](O)COc3ccc(O)c(NS(C)(=O)=O)c3)CC2)cc1 (stereo partly specified) | inactive | – |
| Cc1ccc(C)c(O)c1 | inactive | – |
| COc1ccc2sc(C(=O)Nc3nnn[nH]3)c(OC(C)C)c2c1 | – | 25.2 µM (active) |
| CCOCCO | inactive | – |

These compounds were tested on Forkhead box O1 (FOXO1), FOXO1 (gene 2308) (assay: LTEA_HepaRG_FOXO1: Life Technologies and Expression Analysis (LTEA) Assay for Forkhead box O1 (FOXO1) using HepaRG (AID 2283456)). Conditions: mRNA level, 48 h; actives raise or lower the signal.
In short: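 Differentiated human HepaRG cells in serum-free induction medium were exposed in duplicate for 48 h to eight half-log concentrations (top 100 uM, 0.5% DMSO). FOXO1 mRNA was measured by TaqMan qRT-PCR, normalised to ACTB, GAPDH and POLR2A, and fitted bidirectionally against DMSO.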

| Structure (SMILES) | outcome | AC50 |
| --- | --- | --- |
| CCCCCCCCO | inactive | – |
| CC(=O)c1ccc2c(c1)[C@H](NC(=O)c1ccc(F)cc1)[C@@H](O)C(C)(C)O2 | inactive | – |
| CC1(C)C(=O)N(Br)C(=O)N1Br | inactive | – |
| CCNc1ccccc1 | inactive | – |
| COc1ccc(/C=C/S(=O)(=O)NC(=O)c2ccc(C)cc2Cl)cc1 | inactive | – |
| CC(C)CCO | inactive | – |
| O=C(O)CCN(C1(C(=O)NO)CCCC1)S(=O)(=O)c1ccc(Oc2ccc(F)cc2)cc1 | inactive | – |
| C=CC(=C)CCC=C(C)C | inactive | – |
| CC(O)CN(CCN(CC(C)O)CC(C)O)CC(C)O (stereo unspecified) | inactive | – |
| CCCN(C1CCN(C(=O)C2CCNCC2)CC1)[C@@H]1CCc2ccc(OC)cc2C1 | – | 50 µM (active) |
| CCc1cc(SCc2sc(-c3ccc(C(F)(F)F)cc3)nc2CN2CCN(c3ccc(OC)cc3)CC2)ccc1OCC(=O)O | – | 92.4 µM (active) |
| CCOc1cccc(-n2cc(C(=O)N3CCN(c4cc(C(=O)O)c5ccccc5c4)CC3)nc2-c2ccc(C)cc2)c1 | – | 80.5 µM (active) |
| O=C(O)CC(O)C(=O)O (stereo unspecified) | inactive | – |
| O=C(O)c1cc(N=Nc2ccc(S(=O)(=O)Nc3ccccn3)cc2)ccc1O | inactive | – |
| C[C@](N)(Cc1ccc(O)c(O)c1)C(=O)O | inactive | – |
| On1ccccc1=S | inactive | – |
| Cn1c(=O)c2c(ncn2C)n(C)c1=O | inactive | – |
| O=C(OC[C@H]1O[C@@H](OC(=O)c2cc(O)c(O)c(OC(=O)c3cc(O)c(O)c(O)c3)c2)[C@H](OC(=O)c2cc(O)c(O)c(OC(=O)c3cc(O)c(O)c(O)c3)c2)[C@@H](OC(=O)c2cc(O)c(O)c(OC(=O)c3cc(O)c(O)c(O)c3)c2)[C@@H]1OC(=O)c1cc(O)c(O)c(OC(=O)c2cc(O)c(O)c(O)c2)c1)c1cc(O)c(O)c(OC(=O)c2cc(O)c(O)c(O)c2)c1 | inactive | – |
| CCCCCCc1ccc(O)cc1O | inactive | – |
| Nc1nc2ncc(CNc3ccc(C(=O)N[C@@H](CCC(=O)O)C(=O)O)cc3)nc2c(=O)[nH]1 | inactive | – |
| CC(C)CC(C)(O)C#CC(C)(O)CC(C)C (stereo unspecified) | inactive | – |
| CCOC(=O)COc1ccc2c(c1)CC(NCC(O)c1cccc(Cl)c1)CC2 (stereo unspecified) | inactive | – |
| CC1=CC(=O)CC(C)(C)C1 | inactive | – |
| CC[C@H]1OC(=O)[C@H](C)[C@@H](O[C@H]2C[C@@](C)(OC)[C@@H](O)[C@H](C)O2)[C@H](C)[C@@H](O[C@@H]2O[C@H](C)C[C@H](N(C)C)[C@H]2O)[C@](C)(O)C[C@@H](C)C(=O)[C@H](C)[C@@H](O)[C@]1(C)O | inactive | – |
| CCOC(=O)c1ccc(C2CCC(NC[C@H](O)COc3ccc(O)c(NS(C)(=O)=O)c3)CC2)cc1 (stereo partly specified) | inactive | – |
| Cc1ccc(C)c(O)c1 | inactive | – |
| COc1ccc2sc(C(=O)Nc3nnn[nH]3)c(OC(C)C)c2c1 | – | 19.9 µM (active) |
| CCOCCO | inactive | – |
| CC(=O)OC[C@H]1O[C@@](COC(C)=O)(O[C@H]2O[C@H](COC(C)=O)[C@@H](OC(C)=O)[C@H](OC(C)=O)[C@H]2OC(C)=O)[C@@H](OC(C)=O)[C@@H]1OC(C)=O | inactive | – |
